Test [1] can be described thus: qHTS of pediatric cancer cell lines to identify multiple opportunities for drug repurposing: Primary screen for MG 63 (6-TG R) cells (AID 1347105). Also: nearly all actives have a fitted effect of over 50% in size. In a few lines:
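Primary screen of approved and investigational compounds on cells in growth media at 37 degrees C, 5% CO2. MIPE set at 11-point and NPC set at 8-point dilutions; viability scored by ATP-based luminescence at 48 hours.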
(In general: In qHTS, concentration-response curves come from the screen itself.)

Test [2] can be described thus: qHTS of pediatric cancer cell lines to identify multiple opportunities for drug repurposing: Primary screen for control Hh wild type fibroblast cells (AID 1347106).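 Also: series mostly up to about 46 µM; a drop in luminescence marks cytotoxicity and a rise apparent proliferation; nearly all actives have a fitted effect of over 55% in size.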 A digest of the protocol:
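Cells (500-1,000/well) in growth media were settled 5 h at 37 degrees C, then given compounds for 48 h. Viability was read as CellTiter-Glo luminescence. Primary runs used MIPE at 11 points (0.78 nM-46 µM) and NPC at 8 points (0.59 nM-46 µM); follow-ups used 11 points.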

Test [3] relates to Zika virus NS2B-NS3 protease. In words: Primary screen GU AMC qHTS for Zika virus inhibitors (AID 1347154). Also: nearly all actives have a fitted effect of over 70% in size. In a few lines:
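Unlinked Zika NS2B hydrophilic domain–NS3 protease complex at 25 nM in 10 mM Tris-HCl pH 8.0, 0.01% Tween 20, with an AMC peptide substrate. Fluorescence change (340/450 nm) over 15 min at room temperature, normalized to controls, fitted to 4-parameter Hill.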

The test system of test [4] is Zika virus NS2B-NS3 protease (unlinked complex). Put plainly: Primary screen GU Rhodamine qHTS for Zika virus inhibitors: Unlinked NS2B-NS3 protease assay (AID 1347159). Also: nearly all actives have a fitted effect of over 60% in size. Also: potency is read from the fitted curve at half-maximal effect. A digest of the protocol: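 Unlinked NS2B/NS3, 25 nM; Rhod110 peptide, 1.5 microM; compounds, up to 114 microM. Reaction run 15 min at RT in 10 mM Tris-HCl pH 8.0, 0.01% Tween 20; kinetic fluorescence change fitted with a 4-parameter Hill model.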

Test [5] concerns Zika virus NS2B-NS3 protease (linked construct). In words: Primary screen NINDS Rhodamine qHTS for Zika virus inhibitors (AID 1347160). Also: nearly all actives have a fitted effect of over 55% in size. Also: potency is read from the fitted curve at half-maximal effect. A digest of the protocol:
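Single-chain NS2B-NS3 protease, 25 nM, pH 8.0; compounds preincubated 15 min. Activity: Rhodamine110 release from 1.5 microM substrate over 15 min, room temperature, data fitted to 4-parameter Hill.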

Another test deals with Furin (Homo sapiens) (UniProt P09958). In words: Furin counterscreen qHTS for Zika virus inhibitors (AID 1347149). Also: nearly all actives have a fitted effect of over 70% in size. Also: potency is read from the fitted curve at half-maximal effect. In a few lines: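 Counterscreen measures cleavage of 2 microM BOC-RVRR-AMC, below its ~15 microM Km, by 5 nM full-length human furin at pH 7.0 after a 15-min compound preincubation. Inhibition derives from the 15-min fluorescence increase at 37C.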
On the technique in general: Counterscreens check selectivity or assay interference.

The subject of test [6] is Zika virus NS2B-NS3 protease (linked construct). Put plainly: Confirmatory screen NINDS AMC qHTS for Zika virus inhibitors (AID 1347152). Also: nearly all actives have a fitted effect of over 70% in size. Also: potency is read from the fitted curve at half-maximal effect. In a few lines: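 Linked NS2B-NS3 1 nM, Tris pH 8.0/0.01% Tween 20; cpd 15 min RT dark; + Nle-KRR-AMC 10 µM (Km 18.3 µM); read 0 and 15 min, 340/450 nm; %inh vs controls, 4-param Hill.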
Test [7] can be described thus: Confirmatory screen GU Rhodamine qHTS for Zika virus inhibitors qHTS (AID 1347157). Also: potency is read from the fitted curve at half-maximal effect; nearly all actives have a fitted effect of over 70% in size. In a few lines: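 Noncovalent NS2B hydrophilic domain/NS3 protease complex (25 nM final) in 10 mM Tris-HCl pH 8.0, 0.01% Tween 20, preincubated 15 min with compounds (up to 114 microM), then 1.5 microM Rhodamine110 substrate. Fluorescence change over 15 min fitted to 4-parameter Hill.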

The nature of test [8]: Confirmatory screen NINDS Rhodamine qHTS for Zika virus inhibitors (AID 1347161). Also: nearly all actives have a fitted effect of over 60% in size. Also: potency is read from the fitted curve at half-maximal effect. A digest of the protocol:
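Each compound, titrated, sat 15 min with 25 nM linked protease before 1.5 microM Rhodamine110 substrate went in. Fluorescence gain over the next 15 min, in pH 8.0 Tris with Tween 20, gave Hill-fitted curves.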

In test [9] the test system is Zika virus NS2B-NS3 protease (linked). Put plainly: 384 well plate NINDS AMC confirmatory qHTS for Zika virus inhibitors (AID 1347163). Also: nearly all actives have a fitted effect of over 50% in size. Also: potency is read from the fitted curve at half-maximal effect. In a few lines: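 Enzyme (5, 30 or 60 nM final) first met test compounds for ~15 min. The AMC-tagged peptide Ac-VKTGKR-AMC followed at 30 microM. Fluorescence was then recorded at 25 min and scaled against no-enzyme and no-inhibitor wells.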

For test [10], the system named is Zika virus NS2B-NS3 protease (linked construct). In words: 384 well plate NINDS Rhodamine confirmatory qHTS for Zika virus inhibitors (AID 1347164).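 Also: fluorescence from protease cleavage of Ac-LKRR-rhodamine 110 substrate; nearly all actives have a fitted effect of over 65% in size.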 Also: potency is read from the fitted curve at half-maximal effect. In a few lines: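 Fluorescence read at ex 485 nm/em 538 nm, 25 min after adding 10 microM Ac-LKRR-Rd substrate at room temperature in the dark; signal normalized to no-enzyme and no-inhibitor controls. Enzyme final 5, 30 or 60 nM; compounds, ~15 min preincubation.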

A short description of test [11]: ZIKV-mCherry secondary qHTS for Zika virus inhibitors (AID 1347158). Also: top concentration of the series differs between compounds. A digest of the protocol:
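This orthogonal imaging screen measured ZIKV-mCherry infection of Vero cells exposed to compound, MOI 1, 48-72 h. Percent infection came from segmented nuclei scored mCherry-positive above 3 SD of negative controls.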

Inconclusive results are not listed. Calls of active or inactive are those of the source. Calls follow the shape of the dose curve; as a rule, active = well fitted curve in the direction sought with a large enough effect; inconclusive = small, poorly fitted or top-dose-only effect, or another doubt; inactive = no such curve, though single readings can be large; an effect the other way counts as inactive or inconclusive.

Sequence of Furin (Homo sapiens) (P09958 whole entry, looked up): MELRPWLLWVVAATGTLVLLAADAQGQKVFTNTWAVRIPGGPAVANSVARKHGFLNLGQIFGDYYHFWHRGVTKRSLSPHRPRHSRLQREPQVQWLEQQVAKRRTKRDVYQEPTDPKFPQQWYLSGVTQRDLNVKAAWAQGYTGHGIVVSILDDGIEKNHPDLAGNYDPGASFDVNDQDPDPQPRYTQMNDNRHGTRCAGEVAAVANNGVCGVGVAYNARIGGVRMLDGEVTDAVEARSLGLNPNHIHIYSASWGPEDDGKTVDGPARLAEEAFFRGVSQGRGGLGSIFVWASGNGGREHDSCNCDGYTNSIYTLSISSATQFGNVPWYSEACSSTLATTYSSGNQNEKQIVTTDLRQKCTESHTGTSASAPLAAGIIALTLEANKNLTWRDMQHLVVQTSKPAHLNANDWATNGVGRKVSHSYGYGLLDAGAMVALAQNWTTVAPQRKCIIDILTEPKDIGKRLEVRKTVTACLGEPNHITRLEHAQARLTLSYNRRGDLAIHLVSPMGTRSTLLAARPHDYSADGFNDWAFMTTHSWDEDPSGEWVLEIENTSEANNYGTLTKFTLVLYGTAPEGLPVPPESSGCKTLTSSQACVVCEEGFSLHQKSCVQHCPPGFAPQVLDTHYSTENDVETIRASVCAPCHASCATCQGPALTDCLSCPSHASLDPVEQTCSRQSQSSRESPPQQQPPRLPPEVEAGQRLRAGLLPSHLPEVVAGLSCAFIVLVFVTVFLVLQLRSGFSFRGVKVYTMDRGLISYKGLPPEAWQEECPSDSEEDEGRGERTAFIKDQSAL

Turning to `Cc1ccc(N)cc1O`, the result in [1] and in test [2] was inactive.
Turning to `CC(C)[N+]1(C)C2CCC1CC(OC(=O)C(CO)c1ccccc1)C2` (configuration not stated), the Potency entry in test [3], in test [4] and in test [5] was “inactive” each time.
As for `O=C(O)/C=C/c1ccc(-c2ccc(O)c(C34CC5CC(CC(C5)C3)C4)c2)cc1`, the Potency with Furin (Homo sapiens) was 44.1 µM (active); in test [6], 35 µM (active); in [7], 1.11 µM (active); in [4], 2.24 µM (active); in [5], 2.24 µM (active); in [8], 1.24 µM (active). Besides, the Potency in test [10] is 3.55 µM (active). Besides, the Potency entry in [9] is “inactive”.
Take `O=C(Nc1ccc(S(=O)(=O)Nc2nccs2)cc1)C(c1ccccc1)c1ccccc1`: the Potency entry (with Furin (Homo sapiens); in test [11]; in test [9]) was “inactive” throughout. In addition, the Potency in [7] is 6.98 µM (active); in test [4], 6.31 µM (active); in test [5] it was 7.08 µM (active); in test [8] it was 4.41 µM (active); in [10], 50.1 µM (active).
Turning to `COc1cc(Nc2nc3ccccc3nc2NS(=O)(=O)c2ccc(NC(=O)c3ccc(OC)c(C)c3)cc2)cc(OC)c1`, the Potency in test [6] is 12.4 µM (active); in test [7] it was 3.12 µM (active); in [4] it was 2.82 µM (active); in [5], 8.91 µM (active); in test [8], 2.78 µM (active); in [10] it was 22.4 µM (active). For the same compound, in test [9], the Potency result is “inactive”.
Take `CC1(C)CCC(C)(C)c2cc(C3(c4ccc(C(=O)O)cc4)OCCO3)ccc21`: the Potency result (in the test with Furin (Homo sapiens); in test [9]) was “inactive” throughout. For the same compound, the Potency in test [6] was 44.1 µM (active); in test [7], 12.4 µM (active); in [4] it was 10 µM (active); in [5] it was 5.62 µM (active); in test [8], 7.84 µM (active).
`Nc1ncnc2c([C@@H]3N[C@H](CO)[C@@H](O)[C@H]3O)c[nH]c12`: the Potency entry (with Furin (Homo sapiens); in test [4]; in test [5]; in test [8]; in test [10]) was “inactive” in each case.
For the compound `O=C(N/N=C/c1ccc(O)c(O)c1)c1cc2ccccc2cc1O`, the Potency result (in the test with Furin (Homo sapiens); in test [6]) was “inactive” each time. The Potency in test [7] is 2.32 µM (active); in [5], 5.01 µM (active); in test [8] it was 6.55 µM (active); in test [9] it was 50.1 µM (active); in test [10], 0.447 µM (active).

The record behind these values is PubChem BioAssay (NCATS).
